Assay outcomes as filed in PubChem.
MCF10A rereplic: inducers of DNA re-replication in MCF 10A breast cells | MCF 10A DNA re-replication, Hoechst nuclear intensity, 48 h | Potency, µM (highest dose often 46.1 µM), for inactives: at the top dose activity, positive = re-replication, hits mostly activators | actives 2.9% (n = 350,000) | AID 624296; note: potency is the fitted concentration of half-maximal effect; % of control where 0% means no effect; nearly all actives have a fitted effect of over 50% in size
Chronic BCR inh: inhibitors of chronic active B-cell receptor signaling; Potency, µM (titrated, usually from 46.1 µM), for the others: top-dose activity change, negative = inhibition, most hits filed as inhibitors; ABC-DLBCL IkBa-CBG/CBR reporter, luminescence ratio, 4 h; actives 0.05% (n = 340,000); active = well fitted inhibition curve with a large enough effect in the signal ratio, with a control signal flat, not every such curve was filed as active; inconclusive = small, poorly fitted or top-dose-only effect, or effect the other way, or a change in a side signal; the % refers to the signal ratio;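 note: potency is the fitted concentration of half-maximal effect; plate controls were basal doxycycline-induced cells for no effect and cells given 10 µM MG132 for full effect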
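TMD8 human ABC-DLBCL cells with doxycycline-inducible IκBα–green luciferase fusion and unfused red luciferase, in 0.5% FBS medium; compounds up to 46 uM, 4 h at 37C. Green/red luminescence ratio, filter-overlap corrected, fitted to concentration-response curves.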
TDP1 cell CPT: growth inhibition of DT40 Tdp1-/-;hTDP1 cells with camptothecin (screen for TDP1 inhibitors). AID 686979. chicken DT40 Tdp1-/-;hTDP1 cells + 20 nM CPT, ATP luminescence, 48 h. actives 12% (n = 420,000). Potency, µM (titrated, usually from 46.2 µM), without a hit: at the highest dose activity change, negative = growth inhibition, hits mostly inhibitors; note: potency is the fitted concentration of half-maximal effect; % is set by controls: 0 for no effect and ±100 for the full control effect; nearly all actives have a fitted effect of over 55% in size
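Cell growth measured by CellTiter-Glo luminescence after a minimum 48 h, 37 C compound exposure with 20 nM CPT in Tdp1-knockout DT40 cells stably expressing hTDP1, seeded 400/well; qHTS titration format.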
DT40 TDP1 no CPT: qHTS for Inhibitors of human tyrosyl-DNA phosphodiesterase 1 (TDP1): qHTS in cells in absence of CPT. DT40 Tdp1-/- hTDP1 cells, no CPT, ATP luminescence, 48 h. AID 686978, 2013. actives 15% (n = 420,000). Potency, µM (top dose mostly 46.2 µM), inactives show top-dose activity change, negative = growth inhibition, most hits filed as inhibitors; note: potency is the fitted concentration of half-maximal effect; % is set by controls: 0 for no effect and ±100 for the full control effect; nearly all actives have a fitted effect of over 55% in size
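Compound effects on proliferation are scored in DT40 Tdp1-/-;hTDP1 cells in the absence of CPT. ATP levels (CellTiter-Glo luminescence) are recorded after a ≥48 hr, 37 °C incubation.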
SW480 rerep: inducers of DNA re-replication in SW480 colon cancer cells. SW480 DNA re-replication, Hoechst DNA content imaging, 48 h. Potency, µM (top dose mostly 46.1 µM), for inactives: at the highest dose re-replication activation, usual class: activators. actives 1.8% (n = 340,000); note: potency is the fitted concentration of half-maximal effect; % of control where 0% means no effect; nearly all actives have a fitted effect of over 55% in size
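Quantitative HTS format with DMSO vehicle controls; 48 hr drug incubation at 37 C, then 40 min Hoechst staining and scanning imager measurement at 405 nm excitation.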
IL-1B inflam inh: inhibitors of inflammasome signaling (IL-1 beta secretion). THP-1 LPS/ATP IL-1B secretion, AlphaLISA, 16 h; active compounds read low. activity change, % at 57.5 µM. actives 4.7% (n = 360,000); in the data active = activity change below about -50%; inconclusive = mostly about -30% to -49%; note: % is set by controls: 0 for no effect and ±100 for the full control effect
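THP-1 cells pretreated 1 hr with compounds (up to 57.5 uM final), then stimulated with LPS (250 ng/mL final) plus ATP (1.25 mM final); secreted IL-1B measured by AlphaLISA after 16 hr, decreased signal indicating inhibition.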
Active calls of the source: *; i = inactive; ? = inconclusive; nt = no result shown; [ ] = another dose, or the depositor's remark. Compounds with a hit are over-represented: about 19% of the library has one in this group of screens. Unless noted, calls come from the whole dose curve; as a rule, active = well fitted curve in the direction sought with a large enough effect; inconclusive = small, poorly fitted or top-dose-only effect, or another doubt; inactive = no such curve, though single readings can be large; an effect the other way counts as inactive or inconclusive.

SMILES	MCF10A rereplic	Chronic BCR inh	TDP1 cell CPT	DT40 TDP1 no CPT	SW480 rerep	IL-1B inflam inh
CCCNC(=O)CS(=O)(=O)Cc1nc(-c2ccccc2C)oc1C	15%	1%	-23%	5%	-3%	6
Cn1c(SCC(=O)N2CCCc3ccccc32)nc2cccnc21	7%	?	?	?	1%	-12
CC(C)(C)c1ccc(OCC(=O)N/N=C/c2cc(Br)ccc2OC(=O)c2ccco2)cc1	2%	7%	4.6µM*	4.1µM*	13%	43
O=C(CCSCc1cnn(-c2ccccc2)c1-n1cccc1)NCc1ccccc1Cl	nt	nt	18µM*	?	nt	nt
CCOC(=O)C1CCN(CC(=O)Nc2cc(S(=O)(=O)N3CCCCC3)ccc2Cl)CC1	18%	6%	21µM*	21µM*	-7%	-7
CCc1ccccc1N1C(=O)CN(Cc2cc(OC)c(OC)c(OC)c2)C1=S	10%	0%	?	21µM*	20%	-9
Cc1cccc(Nc2nc(N3CCCCC3)nc(N3CCCCC3)n2)c1	30%	?	-18%	-15%	9%	-3
CCOC(=O)c1cc(-c2ccc(C)cc2)n(CC(=O)Nc2cc(C)ccc2C)c1C	nt	nt	21µM*	15µM*	nt	nt
CC(=O)Nc1cccc(-c2csc(C(C)(O)c3ccc(F)c(F)c3)n2)c1 (stereo not given)	nt	nt	?	?	nt	34
N#C/C(=C\c1ccc(O)c(O)c1)C(=O)Nc1ccccc1	?	?	24µM*	10µM*	?	23
COC(=O)c1cc(-c2ccc(C)o2)nc2ccccc12	23µM*	6%	7.3µM*	15µM*	16µM*	-28
O=C(NCCSc1ccccc1)c1ccccc1	?	?	-8%	-3%	0%	-17
Cc1cnc(CN2CCc3c([nH]c4ccccc34)C2C2CCCCC2)[nH]1 (stereo not given)	?	16%	?	?	2%	-79*
COc1cccc(-c2nnc(NC(=O)c3ccc(S(=O)(=O)N4CCOCC4)cc3)o2)c1	18%	?	23µM*	12µM*	?	31
Cc1cccc2c1-c1sc(C(=O)N3CCCCC3)cc1CO2	24%	?	?	?	?	-28
CC(=O)c1sc(Nc2nc3cc4c(cc3s2)OCO4)nc1C	18µM*	?	-1%	?	21µM*	36
CCC(=O)N1CCc2cc(S(=O)(=O)NCCC(=O)N3CCN(c4ccccc4)CC3)ccc21	-3%	-2%	?	21µM*	86%	14
COc1ccc(CNC(=O)C2CCN(S(=O)(=O)c3ccc4c(c3)CC(C)N4C(=O)C3CC3)CC2)cc1 (stereo not given)	10%	?	1%	7%	0%	-6
O=c1c2ccccc2nc(-c2ccc(Cl)cc2)n1CCCCOc1ccc(F)cc1	nt	nt	-19%	-10%	nt	nt
CCCCCCn1cnc2c(oc3nc4c(cc32)CCCC4)c1=O	10%	-1%	23µM*	-29%	1%	-29
Cc1ccc(-n2ncc3c(NCCc4ccc(S(N)(=O)=O)cc4)ncnc32)cc1	nt	18%	-7%	-7%	nt	nt
Cc1ccc(C)c(C(=O)COc2ncnc3ccccc23)c1	8%	1%	18µM*	?	-2%	28
COc1ccc(NC(=O)CCCS(=O)(=O)c2nc(-c3ccccc3OC)cc(C(F)(F)F)n2)c(OC)c1	nt	nt	-10%	-20%	nt	nt
CCOc1ccc(C(=O)N2CCCC(c3nc(-c4ccc(C)o4)no3)C2)cc1 (stereo not given)	6%	-6%	-20%	-8%	-64%	13
Cc1ccc(OCCCC(=O)Nc2cc(S(=O)(=O)N3CCOCC3)ccc2N2CCOCC2)cc1	0%	-4%	21µM*	23µM*	1%	-14
SMILES	MCF10A rereplic	Chronic BCR inh	TDP1 cell CPT	DT40 TDP1 no CPT	SW480 rerep	IL-1B inflam inh
O=C(O)c1nc(N2CCCCC2)ncc1Cl	7%	-1%	-2%	-11%	0%[9.22 µM]	13
O=C(CSc1cn(CCNC(=O)c2cccc(C(F)(F)F)c2)c2ccccc12)Nc1ccc2c(c1)OCCO2	nt	nt	23µM*	?	nt	nt
Cc1cccc(CN2CCCC(C(=O)c3ccc4c5c(cccc35)CC4)C2)n1 (stereo not given)	?	-11%	16µM*	13µM*	?	-28
O=C(COC(=O)Cc1ccccc1F)Nc1cccc(S(=O)(=O)NC2=NCCCCC2)c1	9%	?	-24%	-1%	0%	6
Cc1cc(C)c(Cn2c3ccccc3c3cnn(CC(=O)NCCCc4ccccc4)c(=O)c32)c(C)c1	nt	nt	18µM*	21µM*	nt	nt
O=C(COC(=O)c1ccc(O)cc1)Nc1cc(C(F)(F)F)ccc1N1CCOCC1	0%	-7%	0%	-1%	-6%	51
CSc1ccc(Cn2c(C)c(C(=O)NCc3cccs3)sc2=O)cc1	nt	nt	?	23µM*	nt	nt
COc1ccc(N(CC(=O)NCc2ccc3c(c2)OCO3)S(=O)(=O)c2ccccc2[N+](=O)[O-])c(OC)c1	?	0%	26µM*	?	?	-16
COc1ccc(C2CC3(CC(C)(C)NC(=O)N3)Oc3cc(O)ccc32)cc1 (stereo not given)	-1%	?	?	?	-11%	13
CC(NC(=O)COC(=O)COc1cccc2c1OC(C)(C)C2)c1ccccc1 (stereo not given)	?	-4%	5%	3%	-9%	i
COC(=O)c1ccc(-c2nc3ccccc3[nH]2)cc1	-3%	?	?	23µM*	nt	-3
S=C1Nc2ccccc2CS1	nt	nt	-15%	?	nt	15
COc1cccc(-n2cc(C(=O)Nc3ccccc3C(N)=O)c3ccccc3c2=O)c1	nt	nt	?	10µM*	nt	nt
CCCCCCOc1ccc(N2C(=O)CC(SC(=NCC)NCC)C2=O)cc1 (stereo not given)	?	15%	-5%	-1%	-69%	0
COc1ccc(N2CCN(C(=O)c3c4c(nc5ccccc35)C(=O)N(C3CCCCC3)C4)CC2)cc1	nt	nt	15µM*	16µM*	nt	nt
Cc1[nH]c2ccccc2c1C(=O)NS(=O)(=O)Nc1ccc(F)cc1	1%	-13%	-1%	-2%	-20%	12
COc1cc(-c2c(-c3cc(OC)c(OC)c(OC)c3)noc2C)ccc1F	?	?	0.092µM*	0.0073µM*	1.3µM*	88
COc1ccccc1N1CCN(C(=O)c2ccc3c(c2)NC(=O)C(CSCc2ccccc2C)N3)CC1 (stereo not given)	nt	-7%	nt	nt	nt	nt
CCOc1ccc(C(CC(=O)O)NS(=O)(=O)c2ccc(C)cc2)cc1OC (stereo not given)	5%	0%	21µM*	?	-26%	30
